Reference: PubChem BioAssay (EPA / NIEHS)
Results filed as inconclusive are left out. Calls of active or inactive are those of the source. Rule for the calls, unless noted: active = hit-call score of the fitted dose curve at least 0.9, where 1 is the maximum; inconclusive = response in the unintended direction; inactive = score below 0.9.

What was measured:
[1] = ATG_TAL_CIS: Attagene CIS-FACTORIAL HepG2 Assay for human TAL Basal Promoter (AID 2282966; active = hit-call score of the fitted dose curve at least 0.9, where 1 is the maximum; inactive = score below 0.9;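 note: background control endpoint measuring basal TAL promoter reporter mRNA not a specific factor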); conditions: HepG2 Attagene cis-factorial TAL promoter reporter; actives raise or lower the signal
In short: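 HepG2 cells were transiently transfected with promoter-driven multiplexed reporter units and dosed for 24 h. Reporter mRNA was measured by RT-PCR with capillary electrophoresis fluorescence; bidirectional fits used DMSO as baseline, serving as a background control.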

[2] = ATG_VDRE_CIS: Attagene CIS-FACTORIAL HepG2 Assay for human Vitamin D Receptor Element (VDRE) (AID 2282968; active = hit-call score of the fitted dose curve at least 0.9, where 1 is the maximum; inactive = score below 0.9); conditions: HepG2 VDRE cis-reporter transcription, actives raise or lower the signal
In short: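 HepG2 cells transiently transfected with cis-element reporter units, dosed 24 h; reporter mRNA measured by RT-PCR, 6-FAM labeling, HpaI digestion and capillary electrophoresis. Activity fitted bidirectionally against DMSO baseline.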

[3] = target: Nuclear receptor subfamily 1 group I member 3 (Homo sapiens) (UniProt Q14994); assay: ATG_CAR_TRANS: Attagene TRANS-FACTORIAL HepG2 Assay for human Constitutive Androstane Receptor (CAR) (AID 2282969); conditions: HepG2 Attagene TRANS-FACTORIAL CAR reporter;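 note: activators raise reporter mRNA above DMSO so AC50 marks induction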
In short: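 HepG2 cells transiently transfected with multiplexed GAL4-UAS reporter units expressing chimeric NR-Gal4 proteins; compound exposure 24 h. Reporter mRNA measured by RT-PCR, 6-FAM labelling, HpaI digestion and capillary electrophoresis; gain-of-signal fitted against DMSO baseline.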

[4] = target: Estrogen receptor (Homo sapiens) (UniProt P03372); assay: ATG_ERa_TRANS: Attagene TRANS-FACTORIAL HepG2 Assay for human Estrogen Receptor alpha (ERa) (AID 2282970); conditions: HepG2 Attagene TRANS ERa GAL4 reporter, mRNA
In short: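 HepG2 cells transiently transfected with multiplexed GAL4-UAS reporter units; ERa activity read via exogenous chimeric NR-Gal4 protein. After 24 hour compound exposure, reporter mRNA measured by RT-PCR with 6-FAM labelling and capillary electrophoresis; gain-of-signal fitted relative to DMSO.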

[5] = target: X-box-binding protein 1 (Homo sapiens) (UniProt P17861); assay: ATG_Xbp1_CIS: Attagene CIS-FACTORIAL HepG2 Assay for human X-box Binding Protein 1 (XBP1) (AID 2282972; active = hit-call score of the fitted dose curve at least 0.9, where 1 is the maximum; inactive = score below 0.9); conditions: HepG2 XBP1 cis-element reporter, Attagene multiplex; actives raise or lower the signal
In short: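 HepG2, transient MRTU transfection (cis-promoter driven), 24 h compound exposure. Total RNA → oligo(dT) RT → PCR → 6-FAM labeling → HpaI cut → CE. Bidirectional fit vs DMSO.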

[6] = ATG_GAL4_TRANS: Attagene TRANS-FACTORIAL HepG2 Assay for GAL4 (Internal Marker) (AID 2282976); conditions: HepG2 Attagene TRANS GAL4 internal marker reporter
In short: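 HepG2 cells transiently transfected with multiplexed GAL4-UAS reporter constructs were dosed for 24 h. Reporter mRNA was measured by RT-PCR, 6-FAM primer extension, HpaI digestion and capillary electrophoresis, and gain of signal was fitted relative to DMSO.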

[7] = target: Estrogen-related receptor gamma (Homo sapiens) (UniProt P62508); assay: ATG_ERRg_TRANS: Attagene TRANS-FACTORIAL HepG2 Assay for human Estrogen-Related Receptor gamma (ERRg) (AID 2282977); conditions: HepG2 Attagene TRANS reporter, ERRg transactivation;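 note: hits increase reporter signal over DMSO so potencies reflect activators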
In short: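 Transient HepG2 transfectants, 24 h compound exposure, GAL4-UAS reporter mRNA by RT-PCR/6-FAM labelling/capillary electrophoresis; positive direction vs DMSO.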

[8] = target: Glucocorticoid receptor (Homo sapiens) (UniProt P04150); assay: ATG_GR_TRANS: Attagene TRANS-FACTORIAL HepG2 Assay for human Glucocorticoid Receptor (GR) (AID 2282978); conditions: HepG2 Attagene TRANS GR reporter, mRNA transcription;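 note: activators score as hits since higher reporter transcript over DMSO is fitted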
In short: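 Exogenous NR-GAL4 fusion activity was assessed through induced GAL4-UAS reporter transcripts in transfected human HepG2 cells, quantified after 24 h by RT-PCR and fluorescent capillary electrophoresis with DMSO as baseline.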

[9] = target: Oxysterols receptor LXR-beta (Homo sapiens) (UniProt P55055); assay: ATG_LXRb_TRANS: Attagene TRANS-FACTORIAL HepG2 Assay for human Liver X Receptor beta (LXRb) (AID 2282981); conditions: HepG2 Attagene TRANS GAL4-LXRb reporter, mRNA
In short: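 HepG2 cells transiently transfected with multiple reporter transcription units carrying chimeric NR-Gal4 proteins acting on GAL4-UAS reporters; compound exposure 24 h. Reporter mRNA quantified by RT-PCR, 6-FAM labelling, HpaI digestion and capillary electrophoresis; gain of signal versus DMSO.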

[10] = target: Hepatocyte nuclear factor 4-alpha (Homo sapiens) (UniProt P41235); assay: ATG_HNF4a_TRANS: Attagene TRANS-FACTORIAL HepG2 Assay for human Hepatocyte Nuclear Factor 4 alpha (HNF4a) (AID 2282982); conditions: HepG2 HNF4a transactivation reporter, mRNA readout
In short: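 HepG2 cells transiently transfected with multiplexed GAL4-UAS reporter units responsive to chimeric NR-GAL4 proteins; compound exposure 24 h. Reporter mRNA quantified by RT-PCR, 6-FAM labelling, HpaI digestion and capillary electrophoresis; gain of signal versus DMSO baseline.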

[11] = ATG_M_06_TRANS: Attagene TRANS-FACTORIAL HepG2 Assay for M06 Transcription Factor (Internal Marker) (AID 2282983); conditions: HepG2 Attagene TRANS M06 internal marker reporter;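 note: reporter transcript level by RT-PCR then capillary electrophoresis fluorescence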
In short: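 HepG2 cells transiently transfected with multiplexed GAL4-UAS reporter transcription units; after 24 h compound exposure, reporter mRNA measured by RT-PCR, FAM-labelled primer extension, HpaI digestion and capillary electrophoresis. Gain-of-signal fitted versus DMSO baseline; background control readout.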

[12] = ATG_M_32_TRANS: Attagene TRANS-FACTORIAL HepG2 Assay for M32 Transcription Factor (Internal Marker) (AID 2282984); conditions: HepG2 Attagene TRANS M32 internal marker reporter
In short: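 HepG2 cells transiently transfected with multiple GAL4-UAS reporter transcription units, dosed for 24 hours; reporter mRNA quantified by RT-PCR, 6-FAM primer extension, HpaI digestion and capillary electrophoresis. Gain-of-signal fitted versus DMSO baseline; internal background-control marker.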

[13] = target: Transcriptional activator Myb (Homo sapiens) (UniProt P10242); assay: ATG_Myb_CIS: Attagene CIS-FACTORIAL HepG2 Assay for human Myeloblastosis (Myb) Proto-Oncogene Transcription Factor (AID 2282986; active = hit-call score of the fitted dose curve at least 0.9, where 1 is the maximum; inactive = score below 0.9); conditions: HepG2 Attagene CIS-FACTORIAL Myb reporter transcription; actives raise or lower the signal
In short: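 In this HepG2 transient-transfection format, cis-regulated reporter mRNA is quantified 24 h post-dosing by RT-PCR with capillary electrophoresis, fitted bidirectionally to DMSO baseline.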

[14] = ATG_M_19_TRANS: Attagene TRANS-FACTORIAL HepG2 Assay for M19 Transcription Factor (Internal Marker) (AID 2282974); conditions: HepG2 Attagene TRANS-FACTORIAL M19 internal marker reporter
In short: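 Using RT-PCR and capillary electrophoresis, reporter mRNA from transiently transfected human HepG2 cells was quantified following 24 h exposure; activity was fitted in the positive direction against DMSO.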

[15] = target: Oxysterols receptor LXR-alpha (Homo sapiens) (UniProt Q13133); assay: ATG_LXRa_TRANS: Attagene TRANS-FACTORIAL HepG2 Assay for human Liver X Receptor alpha (LXRa) (AID 2282980); conditions: HepG2 Attagene TRANS reporter, LXRa transactivation
In short: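 HepG2 cells were transiently transfected with multiplexed reporter units driven by chimeric LXRa–GAL4 fusion proteins, then dosed for 24 h. Reporter mRNA was quantified by RT-PCR, fluorescent labelling and capillary electrophoresis; gain of signal fitted against DMSO baseline.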

[16] = target: Nuclear respiratory factor 1 (Homo sapiens) (UniProt Q16656); assay: ATG_NRF1_CIS: Attagene CIS-FACTORIAL HepG2 Assay for human Nuclear Respiratory Factor 1 (NRF1) Orphan Gene (AID 2282987; active = hit-call score of the fitted dose curve at least 0.9, where 1 is the maximum; inactive = score below 0.9); conditions: HepG2 NRF1 cis-element reporter, Attagene multiplex; actives raise or lower the signal
In short: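 Using DMSO as baseline, gain- or loss-of-signal was fitted for reporter mRNA levels in HepG2 cells transiently transfected with cis-regulated reporter units. Samples were taken 24 h after dosing and read by RT-PCR with capillary electrophoresis.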

[17] = target: Steroid hormone receptor ERR1 (Homo sapiens) (UniProt P11474); assay: ATG_ERRa_TRANS: Attagene TRANS-FACTORIAL HepG2 Assay for human Estrogen-Related Receptor alpha (ERRa) (AID 2282971); conditions: HepG2 Attagene TRANS reporter, ERRa transactivation
In short: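 HepG2 cells transiently transfected with multiplexed GAL4-UAS reporter units reading chimeric ERRa-Gal4 activity; 24 h compound exposure. Reporter mRNA measured by RT-PCR, 6-FAM labelling, HpaI digest and capillary electrophoresis; gain of signal fitted versus DMSO baseline.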

[18] = target: Nuclear receptor subfamily 4 group A member 2 (Homo sapiens) (UniProt P43354); assay: ATG_NURR1_TRANS: Attagene TRANS-FACTORIAL HepG2 Assay for human Nuclear Receptor Related Protein 1 (NURR1) (AID 2282985); conditions: HepG2 Attagene TRANS reporter, mRNA readout
In short: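 HepG2 cells transiently transfected with GAL4-UAS reporter units and chimeric NR-Gal4 constructs; chemical exposure 24 h. Reporter mRNA quantified by RT-PCR, fluorescent labelling and capillary electrophoresis; gain of signal fitted relative to DMSO baseline.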

[19] = target: Bile acid receptor (Homo sapiens) (UniProt Q96RI1); assay: ATG_FXR_TRANS: Attagene TRANS-FACTORIAL HepG2 Assay for Farnesoid X Receptor (FXR) (AID 2282979); conditions: HepG2 Attagene TRANS FXR-GAL4 reporter transcription;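 note: hits raise reporter mRNA above DMSO so AC50 marks FXR activation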
In short: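 HepG2 cells transiently transfected with reporter constructs in which a chimeric FXR-GAL4 protein drives a GAL4-UAS reporter; 24 h compound exposure. Reporter mRNA measured by RT-PCR, FAM labelling, HpaI digestion and capillary electrophoresis; gain-of-signal versus DMSO.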

Measured: AC50

Oxysterols receptor LXR-alpha (Homo sapiens), sequence (Q13133 whole entry, looked up, the tested form may be a part): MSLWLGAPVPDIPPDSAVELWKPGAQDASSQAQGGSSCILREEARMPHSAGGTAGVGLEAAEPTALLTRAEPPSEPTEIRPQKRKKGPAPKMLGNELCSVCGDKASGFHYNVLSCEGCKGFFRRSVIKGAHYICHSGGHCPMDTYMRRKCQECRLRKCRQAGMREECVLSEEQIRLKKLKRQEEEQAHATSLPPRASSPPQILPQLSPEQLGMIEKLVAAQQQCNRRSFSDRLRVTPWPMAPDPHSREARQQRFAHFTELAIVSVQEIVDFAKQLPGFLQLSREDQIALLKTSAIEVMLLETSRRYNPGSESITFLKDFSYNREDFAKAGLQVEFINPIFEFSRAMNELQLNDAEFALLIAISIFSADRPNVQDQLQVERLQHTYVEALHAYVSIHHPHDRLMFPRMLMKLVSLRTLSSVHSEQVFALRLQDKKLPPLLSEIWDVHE
Nuclear respiratory factor 1 (Homo sapiens), sequence (Q16656 whole entry, looked up): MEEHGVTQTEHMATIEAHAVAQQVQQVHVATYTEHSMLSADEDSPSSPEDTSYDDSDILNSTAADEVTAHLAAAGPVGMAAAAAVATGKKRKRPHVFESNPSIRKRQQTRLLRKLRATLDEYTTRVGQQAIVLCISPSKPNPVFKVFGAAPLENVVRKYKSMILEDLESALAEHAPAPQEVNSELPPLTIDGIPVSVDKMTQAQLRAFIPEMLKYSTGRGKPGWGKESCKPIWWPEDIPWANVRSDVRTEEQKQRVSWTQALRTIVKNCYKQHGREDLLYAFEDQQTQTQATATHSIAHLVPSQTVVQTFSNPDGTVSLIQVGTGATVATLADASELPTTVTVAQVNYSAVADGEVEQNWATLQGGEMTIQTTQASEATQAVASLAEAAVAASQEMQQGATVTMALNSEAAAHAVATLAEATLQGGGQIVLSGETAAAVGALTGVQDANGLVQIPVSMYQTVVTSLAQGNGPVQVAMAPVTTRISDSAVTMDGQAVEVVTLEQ
Transcriptional activator Myb (Homo sapiens), sequence (P10242 whole entry, looked up): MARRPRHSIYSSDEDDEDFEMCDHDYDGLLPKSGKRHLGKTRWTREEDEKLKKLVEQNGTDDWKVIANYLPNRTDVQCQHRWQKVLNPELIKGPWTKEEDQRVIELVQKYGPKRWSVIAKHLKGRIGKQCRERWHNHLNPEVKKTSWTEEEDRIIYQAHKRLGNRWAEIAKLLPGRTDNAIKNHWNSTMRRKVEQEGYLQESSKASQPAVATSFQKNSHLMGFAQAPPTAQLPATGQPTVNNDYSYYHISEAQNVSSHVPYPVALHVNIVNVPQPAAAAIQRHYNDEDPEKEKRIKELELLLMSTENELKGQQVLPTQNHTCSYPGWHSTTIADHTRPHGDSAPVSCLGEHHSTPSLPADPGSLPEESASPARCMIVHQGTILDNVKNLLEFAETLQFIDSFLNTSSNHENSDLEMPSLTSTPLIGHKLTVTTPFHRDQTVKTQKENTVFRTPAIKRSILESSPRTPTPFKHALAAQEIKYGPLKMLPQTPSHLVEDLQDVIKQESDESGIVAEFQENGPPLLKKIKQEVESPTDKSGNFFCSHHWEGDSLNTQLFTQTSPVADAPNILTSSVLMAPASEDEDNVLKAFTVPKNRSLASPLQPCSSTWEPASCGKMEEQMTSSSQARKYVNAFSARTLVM
Estrogen-related receptor gamma (Homo sapiens), sequence (P62508 whole entry, looked up, the tested form may be a part): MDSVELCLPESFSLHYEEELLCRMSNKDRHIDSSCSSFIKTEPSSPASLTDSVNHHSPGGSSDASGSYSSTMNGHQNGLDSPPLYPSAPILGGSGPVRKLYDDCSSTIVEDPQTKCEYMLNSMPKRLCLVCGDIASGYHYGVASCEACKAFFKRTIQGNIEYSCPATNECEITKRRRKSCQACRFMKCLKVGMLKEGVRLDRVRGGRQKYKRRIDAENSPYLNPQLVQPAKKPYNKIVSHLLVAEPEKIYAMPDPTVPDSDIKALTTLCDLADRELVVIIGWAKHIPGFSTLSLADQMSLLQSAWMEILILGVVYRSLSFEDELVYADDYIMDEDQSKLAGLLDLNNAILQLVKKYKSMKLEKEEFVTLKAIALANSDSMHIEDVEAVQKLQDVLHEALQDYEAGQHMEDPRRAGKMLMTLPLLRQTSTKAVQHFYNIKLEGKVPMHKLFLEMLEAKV
Glucocorticoid receptor (Homo sapiens), sequence (P04150 whole entry, looked up, the tested form may be a part): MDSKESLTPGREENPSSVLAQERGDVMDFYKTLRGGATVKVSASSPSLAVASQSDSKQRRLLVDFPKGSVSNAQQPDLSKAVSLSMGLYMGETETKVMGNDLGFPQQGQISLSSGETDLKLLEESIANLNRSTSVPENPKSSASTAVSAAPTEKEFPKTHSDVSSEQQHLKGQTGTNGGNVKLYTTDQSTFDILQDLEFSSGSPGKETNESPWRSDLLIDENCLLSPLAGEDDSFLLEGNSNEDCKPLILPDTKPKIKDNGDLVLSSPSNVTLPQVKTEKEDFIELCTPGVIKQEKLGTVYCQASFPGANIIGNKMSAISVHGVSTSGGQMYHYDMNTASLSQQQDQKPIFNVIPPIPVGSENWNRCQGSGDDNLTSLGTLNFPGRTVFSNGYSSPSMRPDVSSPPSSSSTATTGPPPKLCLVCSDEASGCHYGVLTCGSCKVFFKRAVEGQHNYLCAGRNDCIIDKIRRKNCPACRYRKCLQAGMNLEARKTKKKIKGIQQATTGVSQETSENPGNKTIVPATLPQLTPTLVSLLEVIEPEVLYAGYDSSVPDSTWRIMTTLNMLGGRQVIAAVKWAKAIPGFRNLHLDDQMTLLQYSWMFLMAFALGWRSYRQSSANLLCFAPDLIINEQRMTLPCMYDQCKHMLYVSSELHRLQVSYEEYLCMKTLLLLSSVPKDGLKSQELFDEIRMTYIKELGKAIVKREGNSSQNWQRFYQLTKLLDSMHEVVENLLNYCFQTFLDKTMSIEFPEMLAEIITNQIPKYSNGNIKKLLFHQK
Hepatocyte nuclear factor 4-alpha (Homo sapiens), sequence (P41235 whole entry, looked up, the tested form may be a part): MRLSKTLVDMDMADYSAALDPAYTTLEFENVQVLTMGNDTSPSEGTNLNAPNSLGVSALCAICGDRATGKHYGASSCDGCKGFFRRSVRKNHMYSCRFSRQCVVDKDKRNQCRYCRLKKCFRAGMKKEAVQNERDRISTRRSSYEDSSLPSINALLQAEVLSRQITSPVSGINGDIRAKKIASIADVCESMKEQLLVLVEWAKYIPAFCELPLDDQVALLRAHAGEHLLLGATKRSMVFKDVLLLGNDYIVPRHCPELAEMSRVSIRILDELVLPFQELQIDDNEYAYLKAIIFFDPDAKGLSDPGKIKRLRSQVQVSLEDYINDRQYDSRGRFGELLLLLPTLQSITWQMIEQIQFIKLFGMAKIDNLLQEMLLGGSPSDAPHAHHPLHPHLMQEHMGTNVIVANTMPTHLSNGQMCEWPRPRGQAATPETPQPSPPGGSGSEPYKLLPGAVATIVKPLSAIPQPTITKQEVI
Nuclear receptor subfamily 4 group A member 2 (Homo sapiens), sequence (P43354 whole entry, looked up, the tested form may be a part): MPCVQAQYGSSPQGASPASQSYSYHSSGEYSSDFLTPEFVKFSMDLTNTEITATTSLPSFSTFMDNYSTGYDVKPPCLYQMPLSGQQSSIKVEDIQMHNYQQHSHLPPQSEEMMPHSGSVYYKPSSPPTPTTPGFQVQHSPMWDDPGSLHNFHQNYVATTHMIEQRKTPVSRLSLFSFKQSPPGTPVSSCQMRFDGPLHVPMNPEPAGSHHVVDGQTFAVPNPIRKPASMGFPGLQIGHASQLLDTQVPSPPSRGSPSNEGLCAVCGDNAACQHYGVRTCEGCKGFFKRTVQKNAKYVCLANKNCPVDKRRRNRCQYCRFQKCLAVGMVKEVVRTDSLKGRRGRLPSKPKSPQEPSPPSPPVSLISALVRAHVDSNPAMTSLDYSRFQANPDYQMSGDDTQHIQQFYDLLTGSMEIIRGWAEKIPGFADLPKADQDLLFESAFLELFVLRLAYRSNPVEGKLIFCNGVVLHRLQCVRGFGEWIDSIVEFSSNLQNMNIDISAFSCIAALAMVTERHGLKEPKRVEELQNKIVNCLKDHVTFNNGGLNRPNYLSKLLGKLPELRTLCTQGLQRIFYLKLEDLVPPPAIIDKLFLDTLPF
Estrogen receptor (Homo sapiens), sequence (P03372 whole entry, looked up, the tested form may be a part): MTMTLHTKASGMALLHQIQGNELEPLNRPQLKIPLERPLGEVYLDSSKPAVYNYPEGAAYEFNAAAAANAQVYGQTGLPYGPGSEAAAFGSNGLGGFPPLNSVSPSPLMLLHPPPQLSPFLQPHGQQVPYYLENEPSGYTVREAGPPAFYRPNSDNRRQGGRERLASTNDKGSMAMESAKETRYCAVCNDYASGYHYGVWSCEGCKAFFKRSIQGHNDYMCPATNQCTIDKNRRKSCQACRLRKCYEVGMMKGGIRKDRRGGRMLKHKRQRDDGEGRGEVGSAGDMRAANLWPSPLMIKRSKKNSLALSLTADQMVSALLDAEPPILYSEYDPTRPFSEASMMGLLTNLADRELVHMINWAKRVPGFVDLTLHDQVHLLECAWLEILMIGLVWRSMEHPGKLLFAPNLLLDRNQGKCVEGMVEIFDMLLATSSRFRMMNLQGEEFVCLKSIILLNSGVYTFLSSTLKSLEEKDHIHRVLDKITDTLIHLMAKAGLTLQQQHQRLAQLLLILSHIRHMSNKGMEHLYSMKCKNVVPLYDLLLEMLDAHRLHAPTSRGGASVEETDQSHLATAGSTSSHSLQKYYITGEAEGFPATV
X-box-binding protein 1 (Homo sapiens), sequence (P17861 whole entry, looked up): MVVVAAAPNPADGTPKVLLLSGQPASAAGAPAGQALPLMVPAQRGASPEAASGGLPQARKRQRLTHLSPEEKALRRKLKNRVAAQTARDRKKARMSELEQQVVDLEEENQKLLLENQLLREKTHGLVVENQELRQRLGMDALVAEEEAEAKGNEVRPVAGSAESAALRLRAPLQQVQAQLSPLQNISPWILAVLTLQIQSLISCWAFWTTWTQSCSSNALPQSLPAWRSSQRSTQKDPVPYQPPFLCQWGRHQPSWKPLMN

O=C(O)c1cccc(C(F)(F)F)c1
not listed: [14] | [15] | [16] | [17] | [18] | [19]
inactive: all other assays above

NNc1nc(-c2ccc(N)cc2)cs1
not listed: [6] | [8] | [15] | [16] | [17] | [18] | [19]
inactive: all other assays above

CCCc1ccccc1O
inactive: [1] | [2] | [3] | [5] | [6] | [15] | [11] | [13] | [16]

c1ccc(CCCc2ccccn2)cc1
active: [2] 42.9 µM
not listed: [3] | [6] | [8] | [14] | [15] | [19]
inactive: all other assays above

COc1ccc(Cl)cc1C
not listed: [3] | [4] | [8] | [9] | [10] | [15] | [18] | [19]
inactive: all other assays above

CC1CC(OC(=O)c2ccccc2O)CC(C)(C)C1 (centres undefined)
inactive: [3] | [5] | [14] | [9] | [12] | [13] | [16]
active: [1] 181 µM

O=C1c2ccccc2C(=O)N1SC1CCCCC1
active: [1] 60.1 µM | [4] 46 µM | [5] 26.5 µM
not listed: [7] | [8] | [11] | [17]
inactive: all other assays above

CC1(C)[C@H](C(=O)OCc2cccc(Oc3ccccc3)c2)[C@@H]1C=C(Cl)Cl
not listed: [3] | [5] | [7] | [14] | [15] | [17] | [19]
inactive: all other assays above

CCCCCCOC(=O)CCCCC
not listed: [3] | [4] | [7] | [9] | [11] | [15] | [17] | [19]
inactive: all other assays above

Nc1cccc(S(=O)(=O)c2cccc(N)c2)c1
not listed: [6] | [14] | [15] | [18] | [19]
inactive: all other assays above

N#Cc1ccccc1
not listed: [3] | [4] | [9] | [14] | [15] | [19]
inactive: all other assays above

O=C(O)C[C@H](O)C[C@H](O)/C=C/c1c(C2CC2)nc2ccccc2c1-c1ccc(F)cc1
not listed: [3] | [7] | [14] | [15] | [18]
inactive: all other assays above

C=C(C)[C@@H]1CCC2=CC(=O)C[C@@H](C)[C@]2(C)C1
inactive: [1] | [2] | [4] | [5] | [14] | [9] | [11] | [12] | [13] | [16]

C=CC(=O)OCCOCCOCC
active: [5] 135 µM
inactive: [1] | [14] | [7] | [10] | [11] | [12] | [13] | [16]

CCCC[n+]1ccccc1
inactive: [1] | [5] | [14] | [15] | [9] | [10] | [12] | [18] | [13] | [16]
